# Test results published in the supplement of paper PMC10498489.
# Out of some 2,300 compounds screened, about 330 (14%) showed activity. Only a sample is shown. Values without a mark were called inactive.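 The calls were made as follows: active = median modified Z-score above 1.96; inactive = 1.96 or below.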
# Tested on: HepG2 Srxn1-GFP reporter cells (+30 nM CDDO-Me)
# Assay: Srxn1-GFP intensity median modified Z-score relative to plate median; higher = stronger NRF2 / oxidative stress reporter activation, active = hit call of the paper
# Details: 10 µM; exposure time: 24h
# Method in brief: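 HepG2 Srxn1-GFP BAC reporter cells were seeded at 20,000 per well in 96-well plates and co-exposed for 24 h to compound at 10 μM and an NRF2 activator at 30 nM, with DMSO at ≤0.1%, in three replicate plates. Cells were fixed with formaldehyde, stained with Hoechst and imaged by confocal microscopy, and cytoplasmic GFP was measured per cell, with images holding under 100 cells discarded. The reported value is the median over replicates of each plate's modified Z-score of GFP intensity. For this score, scaling used 1.4826 × median absolute deviation.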
row,Structure (SMILES),Srxn1-GFP intensity median modified Z-score
1,CCOC(=O)C1=CC(OC(CC)CC)[C@H](NC(C)=O)[C@@H](N)C1 (some centres not stated) [euspeclibcmpd2394],-0.535
2,CCC(C)[C@H]1O[C@]2(C=C[C@@H]1C)C[C@@H]1C[C@@H](C/C=C(\C)[C@@H](OC3C[C@H](OC)C(O[C@H]4C[C@H](OC)[C@@H](O)[C@H](C)O4)[C@H](C)O3)[C@@H](C)/C=C/C=C3\CO[C@@H]4[C@H](OC)C(C)=CC(C(=O)O1)[C@]34O)O2 (some centres not stated) [euspeclibcmpd1403],5.69 (active)
3,C=Cc1c(C=c2[nH]c(=Cc3[nH]c(C=c4[nH]c(O)c(C=C)c4=C)c(C)c3CCC(=O)O)c(CCC(=O)O)c2C)[nH]c(O)c1C [euspeclibcmpd1536],0.744
4,COC1CC(OC2C(C)C(=O)OC(C)C(C)C(O)C(C)C(=O)C3(CO3)CC(C)C(OC3OC(C)CC(N(C)C)C3O)C2C)OC(C)C1O (configuration not stated) [euspeclibcmpd1849],-0.547
5,CC(C)NS(=O)(=O)C1CCN(C(=O)CCS(=O)(=O)C2CCCC2)C1 (configuration not stated),1.14
6,O=C(O)[C@]1(O)C[C@@H](O)[C@@H](O)[C@H](O)C1 [euspeclibcmpd1500],-0.119
7,CC(=O)O[C@]1(C(C)=O)CCC2C3=CC(Cl)=C4CC(=O)CC[C@]4(C)C3CC[C@@]21C (some centres not stated) [euspeclibcmpd746],-0.232
8,C=C[C@H]1C[N@]2CC[C@H]1C[C@@H]2[C@@H](O)c1ccnc2ccc(OC)cc12 [euspeclibcmpd2428],1.98 (active)
9,CC(C)NCC(O)COc1ccc(CC(N)=O)cc1 (configuration not stated) [euspeclibcmpd387],-0.166
10,O=C(CCc1ccccc1)NCCO,1.29
11,CC(C)(Sc1cc(C(C)(C)C)c(O)c(C(C)(C)C)c1)Sc1cc(C(C)(C)C)c(O)c(C(C)(C)C)c1 [euspeclibcmpd377],-0.0593
12,CC(=O)OCC(=O)[C@@]12OC(C)(C)O[C@@H]1CC1C3CC(F)=C4CC(=O)C=C[C@]4(C)[C@@]3(F)[C@@H](O)C[C@@]12C (some centres not stated) [euspeclibcmpd130],-0.571
13,CCCCOc1cc(C(=O)NCCN(CC)CC)c2ccccc2n1 [euspeclibcmpd89],0.582
14,COc1ccc2[nH]c3cc(Cl)ccc3c(=Nc3cc(CN4CCCC4)c(O)c(CN4CCCC4)c3)c2n1 [euspeclibcmpd1080],9.12 (active)
15,Cn1cc(O)[nH]c1=N [euspeclibcmpd1004],-0.153
16,O=C(O)C1[C@H]2C[C@H]3c4[nH]c5ccccc5c4CCN3C[C@@H]2CC[C@@H]1O (some centres not stated) [euspeclibcmpd1655],-0.233
17,CCCCNC(=O)NS(=O)(=O)c1ccc(OC)cc1,1.61
